The results in this text go back to the OligoGym collection.
Note: reference of the scale not given here.

For one experiment, the target named is IL13RA1. Briefly: pooled miR-30 sensor sort-seq; sequence = guide strand. Particulars: shRNA.
Take TTTCTTATCTTGTTTGTCGCCA: the sensor-assay potency score (higher = more potent) amounted to 0.315.

With TACAGAGTCGGTTTCCTCCTTG, the sensor-assay potency score (higher = more potent) was 0.15.

Consider TTTGACTCTTATTCTGACTGTG, for which the sensor-assay potency score (higher = more potent) is 0.568.

The sequence TTCTTATCTTGTTTGTCGCCAA displayed a sensor-assay potency score (higher = more potent) of -0.0977.

TTCCATGTCCATATTACTGTGC returned a sensor-assay potency score (higher = more potent) of -0.274.

For the sequence ATAGACTACAATTTGAGCTGGC, the sensor-assay potency score (higher = more potent) amounted to 0.897.

TTGTTCAAAACTGGAATCCTTC had a sensor-assay potency score (higher = more potent) of -0.391.

For the sequence TAGTAGAGAGTATAGTTAGTGT, the sensor-assay potency score (higher = more potent) is -0.663.

As for TTGACCATTATTTGGACACTGT, the sensor-assay potency score (higher = more potent) was 0.157.

The sequence TTTTCTATCAGCACTACAGAGT registered a sensor-assay potency score (higher = more potent) of -0.723.

TTGCTTCTCATAGATGTCGTAC displayed a sensor-assay potency score (higher = more potent) of -0.044.

TTGACTCTTATTCTGACTGTGT returned a sensor-assay potency score (higher = more potent) of 0.685.

A further experiment addresses IL16. The description is as above. Conditions: shRNA.
TTCTACAGAAACATCACTGGCT gave a sensor-assay potency score (higher = more potent) of 0.755.

TTTCTCCTGATGACAATCGTGA yielded a sensor-assay potency score (higher = more potent) of -0.801.

In the case of TTGGTCTCGAAGTTCCCGCAGC, the sensor-assay potency score (higher = more potent) was -0.85.

For ATCTTCTCCAGTGTCACCGTGC, the sensor-assay potency score (higher = more potent) is -0.369.

For TTCCTTGTGACAATCACAGCTT, the sensor-assay potency score (higher = more potent) turned out to be 0.571.

TTTAGGAACAACCTTTTGCTGG displayed a sensor-assay potency score (higher = more potent) of -0.755.

On to TTCATGAAGAATATCCTCCTAC, for which the sensor-assay potency score (higher = more potent) came to 0.448.

TTTCTAGATCTGCTCCTCCTGC returned a sensor-assay potency score (higher = more potent) of -0.608.

With TTTGTTCTGAGGCTGCTCCTTT, the sensor-assay potency score (higher = more potent) was 0.156.
